# The list is not random: actives were taken first. Their share in the collection is about 1.6%.
# KCNQ2 inh – blocks the rat KCNQ2 potassium channel; CHO-K1 KCNQ2, FluxOR thallium flux, 20 min; stronger effect = lower value; B-score at 10 µM; actives 1.1% (n = 310,000); AID 2156;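 active = fluorescence ratio B-score at most minus 3 library SDs, with starting brightness B-score within 2 library SDs, cut at about -5.5 in these data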
# KCNQ2 pot – potentiators of rat KCNQ2 potassium channel. O88943. CHO-K1 KCNQ2, FluxOR thallium flux fluorescence; stronger effect = higher value. B-score at 10 µM. actives 0.54% (n = 310,000);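 active = fluorescence ratio B-score at least 3 SD of library B-scores, with initial fluorescence B-score within 3 of them, cut at about 5.3 in these data; same plate scores as AID 2156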;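 also: B-score of peak minus minimum over baseline fluorescence ratio after K+ and Tl+ stimulus; positive B-score means potentiation of KCNQ2 with more thallium influx and brighter signal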
# Kir21 conf inh – confirmation of mouse Kir2.1 potassium channel inhibitors; shares compounds with KCNQ2 pot; Kir2.1-expressing cells, FluxOR thallium flux fluorescence; stronger effect = lower value; Tl flux remaining, % of negative control (stronger effect = lower value), % at 10 µM; actives 41% (n = 2,300);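 active = Primary-screen hit whose thallium flux fell at least 3 control SD below untreated wells in both duplicates, with normal baseline fluorescence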;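 also: 0% = blank wells without stimulus and 100% = stimulated no-compound controls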
# HEK293 ctr – parental HEK293 activity in Kir2.1 inhibitor counter-screen | parental HEK293 cells, FluxOR thallium flux fluorescence; 0% = unstimulated blank wells | shares compounds with KCNQ2 pot | FluxOR signal as % of negative control (100 = no effect), % at 10 µM | AID 2105 | actives 19% (n = 2,300);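 active = dye signal at least 3 control SD above or below untreated wells in both duplicates, raw fluorescence within 3, either direction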;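 also: percent is based on the flux ratio of peak minus minimum fluorescence over baseline F0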
# CHO-K1 Tl ctr – alters thallium flux in parental CHO-K1 cells, KCNQ2 counter-screen; shares compounds with KCNQ2 pot; FluxOR thallium flux fluorescence; zero = vehicle mean+3SD, 100% = vehicle-minus-blank window; activity increase over 3SD of controls, % at 10 µM; actives 43% (n = 1,200);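 active = signal rise of at least 3 SD above the untreated control mean, in both duplicate wells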;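 also: counter screen of KCNQ2 potentiator hits so any rise reflects channel-independent effects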
# KCNQ1 sel pot – human KCNQ1 counter-target activity of KCNQ2 potentiators. shares compounds with KCNQ2 pot. CHO KCNQ1 stable, FluxOR thallium flux fluorescence; beyond 3SD, as % of vehicle-control signal. activation over 3SD threshold, % at 10 µM. actives 28% (n = 1,200). AID 2283;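 active = fluorescence ratio rise of at least 3 SD of vehicle wells above their mean, in both replicate wells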;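 also: 0% = vehicle mean plus 3 SD and 100% = vehicle minus unstimulated blank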
# KCNQ2 pot confirm – confirmation of rat KCNQ2 potassium channel potentiators. CHO-KCNQ2 cells, FluxOR thallium flux fluorescence. shares compounds with KCNQ2 pot. potentiation, less the hit threshold, % at 10 µM. actives 68% (n = 1,200);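 active = fluorescence ratio rising 3 SD or more over the vehicle control mean in both replicates, plus primary screen hit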;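 also: peak minus minimum thallium fluorescence divided by baseline after K/Tl stimulus; 0% = vehicle mean plus 3 SD and 100% = vehicle minus unstimulated blank difference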
# Kir21 spec – tests whether KCNQ2 potentiators also affect mouse Kir2.1; shares compounds with KCNQ2 pot; HEK293 Kir2.1, FluxOR thallium flux fluorescence; activity over 3SD threshold, % at 10 µM; actives 2% (n = 1,200);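 active = fluorescence ratio rise of at least 3 SD above the vehicle-control mean, seen in both replicates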;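 also: 0% = vehicle mean plus 3 SD and 100% = vehicle minus no-stimulus blank window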
# KCNQ2 W236L MoA – KCNQ2 potentiators acting on retigabine-insensitive rat KCNQ2 W236L mutant | actives 10% (n = 940) | CHO KCNQ2-W236L, automated patch clamp current | shares compounds with KCNQ2 pot | current increase over 3SD of negative controls (%), stronger effect = higher value, % at 25 µM;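 active = current increase at least 3 SD of the untreated controls above them in both duplicate recordings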
# Target sequence (O88943 whole entry W236L, looked up): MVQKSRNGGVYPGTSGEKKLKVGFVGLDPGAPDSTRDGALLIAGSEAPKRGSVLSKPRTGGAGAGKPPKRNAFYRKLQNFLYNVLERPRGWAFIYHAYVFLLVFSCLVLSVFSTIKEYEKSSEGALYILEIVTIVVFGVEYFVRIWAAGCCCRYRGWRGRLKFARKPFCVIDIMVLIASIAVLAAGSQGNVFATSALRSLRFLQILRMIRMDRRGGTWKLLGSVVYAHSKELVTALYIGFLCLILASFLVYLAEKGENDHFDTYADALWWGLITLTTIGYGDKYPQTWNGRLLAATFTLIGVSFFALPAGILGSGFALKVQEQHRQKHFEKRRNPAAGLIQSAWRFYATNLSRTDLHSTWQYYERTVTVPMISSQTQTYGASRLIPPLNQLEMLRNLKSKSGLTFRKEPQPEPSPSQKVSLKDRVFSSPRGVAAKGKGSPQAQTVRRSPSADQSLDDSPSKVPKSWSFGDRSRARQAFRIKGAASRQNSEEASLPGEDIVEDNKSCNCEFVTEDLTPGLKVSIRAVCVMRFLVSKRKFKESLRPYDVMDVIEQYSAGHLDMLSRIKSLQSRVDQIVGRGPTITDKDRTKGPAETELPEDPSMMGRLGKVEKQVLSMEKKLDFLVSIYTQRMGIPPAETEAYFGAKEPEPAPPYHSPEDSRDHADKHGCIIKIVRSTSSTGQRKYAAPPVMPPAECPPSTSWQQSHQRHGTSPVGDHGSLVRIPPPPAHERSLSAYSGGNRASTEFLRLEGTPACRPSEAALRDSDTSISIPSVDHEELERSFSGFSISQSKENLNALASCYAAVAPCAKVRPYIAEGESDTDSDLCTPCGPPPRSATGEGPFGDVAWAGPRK
# Starred values were filed as active, the others as inactive; i = inactive; . = no result given.
SMILES,KCNQ2 inh,KCNQ2 pot,Kir21 conf inh,HEK293 ctr,CHO-K1 Tl ctr,KCNQ1 sel pot,KCNQ2 pot confirm,Kir21 spec,others
COc1ccc(C(=O)O/N=C2\C(=O)N(C)c3ccccc32)cc1,i,.,.,.,.,.,.,.,
CC(=O)Nc1ccc(S(=O)(=O)NCc2ccc3[nH]c(C)cc3c2)cc1,i,5.4*,i,i,3.8*,-5.5,-18.1,-35.6,
CCN(CC)CCNC(=O)c1cc(-c2ccco2)nc2ccccc12,i,0.72,.,.,.,.,.,.,
CCCn1c(=NC(=O)c2ccco2)c(C(=O)OCC)cc2c(=O)n3ccccc3nc21,i,0.09,.,.,.,.,.,.,
CCCc1nc2nc(C)c(NS(=O)(=O)c3ccc([N+](=O)[O-])cc3)c(=O)n2[nH]1,i,0.45,.,.,.,.,.,.,
Cn1cc(C(=O)c2ccccc2)cc1-c1nc2ccccc2n1C,i,.,.,.,.,.,.,.,
CCC(=O)N(Cc1ccco1)C1CC(=O)N(c2ccccc2)C1=O (configuration not stated),i,.,.,.,.,.,.,.,
CCCc1ccccc1OCCNS(=O)(=O)c1cc2c(cc1C)OCC(=O)N2,i,2.17,64.5%*,i,.,.,.,.,
CCN(CCCNC(=O)COc1cc(=O)n(C)c2ccccc12)c1cccc(C)c1,i,.,60.0%*,i,.,.,.,.,
Cc1csc(NC(=O)c2cc3c(s2)CCCC3)n1,i,7.28*,i,i,95.9*,-18.2,-2.5,-28.8,KCNQ2 W236L MoA=i
Cc1ccc(-n2nc3c(c2NC(=O)CC(C)C)CS(=O)(=O)C3)cc1,i,0.97,.,.,.,.,.,.,
O=S(=O)(c1ccc(N2CCOCC2)nc1)N(Cc1ccccn1)Cc1ccccn1,i,0.98,.,.,.,.,.,.,
NCC(O)COCCC12CC3CC(CC(C3)C1)C2 (configuration not stated),i,.,.,.,.,.,.,.,
CC(C)(Oc1ccc(Cl)cc1)C(=O)OCC(=O)NCCc1ccccc1,i,1.77,61.5%*,i,.,.,.,.,
CCC(=O)N1CCN(c2cc(N3CCN(C)CC3)c(F)cc2[N+](=O)[O-])CC1,i,0.22,.,.,.,.,.,.,
O=C(Nc1ccc(F)cc1)c1cnc(-c2ccccc2)nc1-c1ccccc1,i,.,.,.,.,.,.,.,
Cc1ccc(C(C)C)c(OCC(O)CN(C)Cc2ccccc2)c1 (configuration not stated),i,.,20.0%*,i,.,.,.,.,
Cc1cc2c(cc1S(=O)(=O)NCCc1ccccc1)NC(=O)CO2,i,1.77,.,.,.,.,.,.,
Cc1ccc(O)c(Nc2nc(-c3ccccc3)nc3ccccc23)c1,i,0.61,.,.,.,.,.,.,
Cc1cc([N+](=O)[O-])ccc1NC(=O)C[n+]1ccc(N(C)C)cc1,i,.,.,.,.,.,.,.,
Cc1ccc(-n2c(SCC(=O)Nc3ccc4c5c(cccc35)CC4)nc(O)cc2=O)cc1,i,2.31,.,.,.,.,.,.,
CCOc1cc(CNn2cnnc2)cc(Br)c1OCC(=O)NC(C)(C)C,i,0.87,.,.,.,.,.,.,
COc1ccc(OCC(O)Cn2c(=N)n(Cc3ccccc3)c3ccccc32)cc1 (configuration not stated),i,.,45.5%*,i,.,.,.,.,
OCCN(Cc1ccccc1)c1ncnc2sccc12,i,.,.,.,.,.,.,.,
COC(=O)c1cc(CSC(=N)N)ccc1OCCC(C)C,i,0.96,29.0%*,i,.,.,.,.,
SMILES,KCNQ2 inh,KCNQ2 pot,Kir21 conf inh,HEK293 ctr,CHO-K1 Tl ctr,KCNQ1 sel pot,KCNQ2 pot confirm,Kir21 spec,others
CCn1c(=S)[nH]c2scc(-c3cccs3)c2c1=O,i,18.3*,i,508.0%*,3.7*,-18.4,94.1*,1.6*,KCNQ2 W236L MoA=i
CO/N=C/c1ccc(Sc2ccc(C)cc2)c([N+](=O)[O-])c1,i,0.8,.,.,.,.,.,.,
Cc1ccc(Nc2nc(NCCO)c3ccccc3n2)cc1C,i,.,28.0%*,i,.,.,.,.,
COc1ccc(CNC(=S)NC2CCCC2)cc1,i,0.39,.,.,.,.,.,.,
CC(CCc1ccccc1)NC(=O)C(=O)Nc1ccccc1 (configuration not stated),i,1.54,.,.,.,.,.,.,
CNCCCC1Sc2ccccc2Oc2ccccc21 (configuration not stated),i,0.13,40.5%*,i,.,.,.,.,
Cc1cc(C)c(S(=O)(=O)NCc2ccc3c(c2)OCO3)c(C)c1,i,.,.,.,.,.,.,.,
COc1cccc(OCC(=O)NNC(=S)Nc2ccc(Cl)cc2Cl)c1,i,.,.,.,.,.,.,.,
OC(COc1c(F)cc(Br)cc1F)CN1CCc2ccccc2C1 (configuration not stated),i,.,26.0%*,i,.,.,.,.,
O=C(NCC(c1ccco1)N1CCc2ccccc2C1)c1cccc([N+](=O)[O-])c1 (configuration not stated),i,.,.,.,.,.,.,.,
CCCCNC(=O)c1onc(CSc2cc(C)cc(C)c2)c1C(=O)O,i,1.9,.,.,.,.,.,.,
COc1ccc(S(=O)(=O)Nc2cc(C)ccc2OC)cc1C,i,.,77.0%*,i,.,.,.,.,
CCC(C)c1ccc(NC(=O)C2CC3CCC2C3)cc1 (configuration not stated),i,26.1*,i,i,7.5*,-2.6,105.0*,-39.0,KCNQ2 W236L MoA=i
Cc1cc(C)c(C)c(S(=O)(=O)N2CCCN(C)CC2)c1C,i,0.58,.,.,.,.,.,.,
O=C(Cc1ccccc1)NCCc1cccc(Cl)c1,i,11.1*,i,i,-12.5,-13.1,23.4*,-38.1,KCNQ2 W236L MoA=i
Cc1cc(C)c2c(n1)SCC(=O)N2CC(=O)Nc1ccc(F)cc1,i,0.05,.,.,.,.,.,.,
O=C(Cc1ccc(Cl)c(Cl)c1)Nc1ccc2[nH]c(=O)[nH]c2c1,i,1.45,.,.,.,.,.,.,
O=C(c1cc(Cl)nc2ccccc12)N1CCc2ccccc2C1,i,.,.,.,.,.,.,.,
CC(C)CC(=O)Nc1c(C(=O)N2CCN(Cc3ccccc3)CC2)oc2ccccc12,i,.,.,.,.,.,.,.,
O=C(NCC(=O)N1CCN(C(c2ccccc2)c2ccccc2)CC1)c1ccccc1F,i,0.65,.,.,.,.,.,.,

# Screening data from PubChem.
